HCMV inh: blocks human cytomegalovirus replication; 410,000 compounds, 4.5% hits; HFF cells, HCMV-luciferase reporter, 72 h; hits give low values; activity change, negative = inhibition, % at 57.5 µM; in the data active means activity change below about -60%; inconclusive means no clear call, values can overlap the other calls; inactive means above about -39%
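HFF cells seeded 16 h at 37C, treated with compounds, infected with luciferase-reporter HCMV at MOI 1 PFU/cell; luciferase read at 72 h post infection, normalized to buffer-only and Salinomycin controls.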
HCV inhibitor: HCV inhibition | Huh7.5.1 HCVcc-Cre infection, luciferase reporter, 44 h | Potency, µM (titrated, usually from 41.8 µM), inactives show top-dose activity change, negative = inhibition, usual class: inhibitors | 340,000 compounds, 3.4% hits | AID 651820; active means well fitted inhibition curve with a large enough effect; inconclusive means small, poorly fitted or top-dose-only effect, or another doubt; inactive means no such curve, though single readings can be large or run the other way; further: potency means the concentration at half of the fitted maximal effect
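Whole-lifecycle infectious HCVcc-Cre system; cells 1,000/well, compound then virus (~0.5 moi) added 4 h after plating, 44 h culture. Luciferase read 15 sec following 15 min substrate incubation, room temp.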
MARV entry inh: inhibitors of Marburg virus binding or cell entry; Marburg virus pseudotyped entry inhibition, cell reporter; Potency, µM (doses to about 37.8 µM), for inactives: at the highest dose activity change, negative = inhibition, hits mostly inhibitors; 300,000 compounds, 1.8% hits; AID 540276; calls by dose curve; tested in HEK293 cells; further: potency means the concentration at half of the fitted maximal effect
LASV entry inh: Lassa virus entry inhibition; Lassa virus pseudotype entry inhibition, cell reporter; Potency, µM (series often up to 37.9 µM), without a hit: at the top dose activity change, negative = inhibition, usual class: inhibitors; 300,000 compounds, 1.2% hits; AID 540256; calls by dose curve; tested in HEK293 cells; further: potency means the concentration at half of the fitted maximal effect; nearly all actives have a fitted effect of over 50% in size
Vaccinia mCherry: vaccinia inhibition (mCherry reporter); Vaccinia virus mCherry reporter infection, fluorescence; Potency, µM (highest dose often 36.5 µM), for inactives: at the top dose activity change, negative = inhibition, most hits filed as inhibitors; 310,000 compounds, 0.63% hits; AID 720579; calls by dose curve; tested in A549 cells; further: potency means the concentration at half of the fitted maximal effect; nearly all actives have a fitted effect of over 35% in size
Vaccinia Venus: vaccinia inhibition (Venus reporter). Potency, µM (series often up to 36.5 µM), for inactives: at the highest dose activity change, negative = inhibition, actives largely listed as inhibitors. AID 720580. 330,000 compounds, 0.46% hits. Vaccinia virus Venus reporter expression, fluorescence; calls by dose curve; tested in A549 cells; further: potency means the concentration at half of the fitted maximal effect; nearly all actives have a fitted effect of over 30% in size
Numbers without * were called inactive; i = inactive; ? = inconclusive; · = no result shown; [ ] = another dose, or the depositor's remark. Only some compounds are listed: those with a hit (about 7.8% of all), similar ones and a draw of the others. On the % scale 0 is the no-effect control and ±100 the full control effect.

SMILES | HCMV inh | HCV inhibitor | MARV entry inh | LASV entry inh | Vaccinia mCherry | Vaccinia Venus
O=C(NCCc1cccs1)c1ccc(Cn2c(SCc3cccc(F)c3)nc3cccnc32)cc1 | -5.1 | · | ? | · | -11.5% | -18.9%
C=CCN(C)CCCCCCOc1ccc(C(=O)c2ccc(Br)cc2)c(F)c1 | · | · | · | · | -24.1% | ?
COc1cc(=O)n2c(c1C(=O)N(C)Cc1nonc1C)CCN(Cc1cccc3ccccc13)CC2 | · | · | · | · | -15.6% | 2.1%
COC(=O)COc1ccc(C2C(C(=O)OC)=C(C)NC3=C2C(=O)c2ccccc23)cc1OC (stereo not given) | -107.8* | · | 9.6%[46.1 µM] | -0.7%[46.1 µM] | -5.5% | -6.1%
O=C(Nc1ccc(Cl)cc1)N1CCSC1=NCc1ccccc1 | -31.1 | 12.9% | 17.0% | -1.2% | -16.4% | -13.1%
COc1cc(OC)c(OC)cc1CN1CCN(Cc2ccc(C(F)(F)F)cc2)CC1 | 15.1 | 11.2µM* | · | · | · | ·
O=C(O)c1cnn(-c2ccccc2)c1C(F)(F)F | -79.7* | 19.7% | ? | 22.2% | -3.6% | -8.9%
COc1ccc(N2CCN(C(CNC(=O)CC(C)C)c3ccc4c(c3)OCO4)CC2)cc1 (stereo not given) | -1.7 | · | · | 1.9%[46.1 µM] | 1.9% | 1.9%
COc1ccc(N(C(=O)Cc2cccs2)C(C(=O)NC2CCCC2)c2ccncc2)cc1OC (stereo not given) | 69.9 | 18.4% | 9.5%[46.1 µM] | -1.4% | -6.9% | -4.8%
CCN(CC)S(=O)(=O)c1ccc2c(c1)nc(CN(C)C(=O)Nc1ccc(F)cc1)n2C | 3.6 | · | · | 0.3%[46.1 µM] | -4.5% | -16.3%
CC(C)NC(=O)c1cn(C2CCC(NC(=O)C(C)(C)C)CC2)nn1 (stereo not given) | · | · | · | · | -4.1% | -4.8%
O=C(ONC1=NCCCCC1)c1ccc(Cl)cc1 | 31.1 | 2.51µM* | ? | ? | · | -4.6%
Cc1sc2ccccc2[n+]1CCCCBr | · | · | · | · | 7.08µM* | ?
COC(=O)CC=C[C@@H](C)[C@@H](C=NO[C@@H](C)c1cn([C@H](CO)Cc2ccccc2)nn1)NS(=O)(=O)c1ccc(C)cc1 | · | · | -12.7%[14.2 µM] | 12.8%[14.3 µM] | · | ·
c1ccc(CNc2nc(-c3ccccc3)nc3ccccc23)cc1 | ? | ? | ? | 21.9%[46.1 µM] | -12.6% | -22.7%
Cc1noc(/C=C/N(C)C)c1S(=O)(=O)N1CCN(c2ccccc2)CC1 | -86.1* | ? | · | · | -6.5% | -11.0%
CC(=O)NCCNC(=O)c1ccc2c(=O)n(CCc3ccccc3)c(=O)[nH]c2c1 | 13.3 | · | ? | ? | -3.9% | 1.6%
COc1cc(C(=O)Nc2cccc(NC(=O)c3ccccc3)c2)cc(OC)c1OC | 14.8 | ? | · | · | · | ·
CCN(CC)c1nc(Nc2ccccc2)nc(Oc2ccc(C(=O)OC)cc2)n1 | 23.1 | ? | ? | 1.8% | · | ·
Cc1nn(CC(=O)NCc2cccs2)c(=O)c2nn(-c3ccccc3)c(C)c12 | -71.4* | -17.0% | 2.3%[46.1 µM] | 1.7%[46.1 µM] | ? | -4.5%
CCCCc1ccc(-c2ccc(C)cc2O)nc1 | 21.0 | 5.9% | ? | 10.3µM* | · | ·
Cc1cc(NS(=O)(=O)c2ccc(NC(=O)c3cc(-c4cccnc4)nc4ccc(Cl)cc34)cc2)no1 | -2.2 | 51.7% | 4.3% | -9.8% | · | ·
COC(=O)C1=C(C)N(Cc2ccccc2)C(=O)N[C@H]1c1cccc(C(F)(F)F)c1 | -20.3 | 0.398µM* | 16.7%[14.2 µM] | · | i | -26.2%
COc1ccc(S(=O)(=O)N2CCCCC2)cc1NC(=O)Cc1sc(C)nc1-c1ccc(F)cc1 | -65.2* | ? | ? | ? | -1.5% | -13.6%
C#CCCCO/N=C1\C[C@@H](O)[C@@H](O)[C@@H]2[C@@H]3C(=O)N(Cc4ccc5c(c4)OCO5)C(=O)[C@@H]3CC[C@@H]12 | · | · | -6.7%[14.2 µM] | · | · | ·
CN(Cc1ccccc1)c1ncnc2sccc12 | 0.0 | 8.91µM* | ? | -20.8% | i | -8.1%
C[C@H]1CC[C@H]2C(=O)O[C@H](COc3ccc(C(C)(C)C)cc3)CN2[C@H]1c1ccc(Br)cc1 | · | · | -11.8%[14.2 µM] | ? | · | ·
O=C(NCC1CCCCC1)c1ccc([N+](=O)[O-])cc1 | 9.7 | 20.7% | · | · | · | ·
Cc1c(C)c2cc(Cl)c(OCC(=O)Nc3ccccn3)cc2oc1=O | 3.9 | · | · | · | -6.0% | -3.5%
CCCCn1nc(C(=O)NC2CCCCCC2)c2ccccc2c1=O | -24.8 | -20.0% | ? | -20.9% | i | 0.7%
